Among the data in publication PMC7819943, “Rice protein-binding microarrays: a tool to detect cis-acting elements near promoter regions in rice” are binding signal values, retold here.

Over roughly 39,000 sequences, “fluorescence intensity (a.u.)” has its median near 4,300; the highest 2% begin near 39,000. For the sample, the highest values were picked, then their nearest neighbours and some sequences at random.

The target of this experiment is T1, OsSMF1 (Oryza sativa, UniProt Q6ZLB0 1-436).
T1 sequence: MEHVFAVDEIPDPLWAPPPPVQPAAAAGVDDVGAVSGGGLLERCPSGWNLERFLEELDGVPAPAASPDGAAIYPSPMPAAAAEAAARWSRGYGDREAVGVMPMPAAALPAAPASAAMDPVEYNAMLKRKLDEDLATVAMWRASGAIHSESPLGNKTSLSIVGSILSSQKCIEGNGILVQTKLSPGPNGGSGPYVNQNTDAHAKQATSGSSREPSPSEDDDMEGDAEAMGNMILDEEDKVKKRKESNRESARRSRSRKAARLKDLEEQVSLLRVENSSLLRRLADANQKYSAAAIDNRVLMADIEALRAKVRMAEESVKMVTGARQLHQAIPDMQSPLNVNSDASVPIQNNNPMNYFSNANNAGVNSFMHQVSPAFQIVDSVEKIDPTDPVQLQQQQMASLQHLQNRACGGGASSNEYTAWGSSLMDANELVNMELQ
Nature of the experiment: protein-binding microarray (RPBM); PBS, 2% BSA, 51.3 ng/ul salmon testes DNA, 50 uM zinc acetate, 200 nM TF, 25 C, 1 h; high values mean tight binding. The note with it: protein: recombinant; tags: N-terminal polyhistidine and DsRed monomer fusion (pET32a); chain copies: 2; label: CyDye5-dUTP incorporated in the synthesized complementary strand; 3' TTTTT single-stranded linker to array surface; dsDNA, one strand shown. The procedure, abridged:
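Ni–NTA purification followed expression in E. coli BL21-CodonPlus of transcription factors fused N-terminally to a polyhistidine tag and DsRed. At 200 nM in PBS with 2% BSA, salmon testes DNA and 50 µM zinc acetate, the protein was incubated for 1 h at 25 °C with a custom Agilent array that had been primer-extended with Cy5-dUTP and blocked with 2% BSA. After washing, the array was read on an Axon 4000B scanner. The binding signal is per-feature fluorescence intensity in arbitrary units.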
Turning to “CCCTGGGTGGTTTTGGAGGTGGTTTTGGTTGACGTGGCGCCGGAGTCACCTAGTGCAG”, the binding signal was 21400 fluorescence intensity (a.u.).

In the case of “GGTCAAGAGCGCATCCAGCATGTCGTCGTGTACCTGACCGCGGAGTCACCTAGTGCAG”, the binding signal is 3720 fluorescence intensity (a.u.).

With “TCTGGACCACATAAACGAGAGAGAGAGAGAAGTCCAAGCCCGGAGTCACCTAGTGCAG”, the binding signal was 47900 fluorescence intensity (a.u.).

As for “GTATGGGTTCGAGGAGTGATGTGGTGATGGGCAAACCCATCGGAGTCACCTAGTGCAG”, the binding signal is 3300 fluorescence intensity (a.u.).

Take “ATATGGCATACATGAGAATTTAGAGAATTTACCATCAAATCGGAGTCACCTAGTGCAG”: the binding signal was 45500 fluorescence intensity (a.u.).

As for “AATGTCCCATCTTTCGTGTGTAAGGCACGTTAGTCTCAGGCGGAGTCACCTAGTGCAG”, the binding signal is 4290 fluorescence intensity (a.u.).

Turning to “AGATTTTGGGTGTGTTTGGTTGCTTGCATTGTTTTAGTCTCGGAGTCACCTAGTGCAG”, the binding signal was 3300 fluorescence intensity (a.u.).

For “CATAGCCTTTTGCATATGCGTCAAGCGTCTATACGATTCGCGGAGTCACCTAGTGCAG”, the binding signal was 3900 fluorescence intensity (a.u.).

Consider “TTCCAACACTAGGATGGTATATGAACCACCAGGATACAAACGGAGTCACCTAGTGCAG”, for which the binding signal was 41800 fluorescence intensity (a.u.).

On to “TGGGTGTAATTGTTTCCTCGATTTCGCTGGCATGTACTTTCGGAGTCACCTAGTGCAG”, for which the binding signal is 3780 fluorescence intensity (a.u.).

Turning to “ACTAGTTTACAACCACACCAACATGTAGGCATGAACATGGCGGAGTCACCTAGTGCAG”, the binding signal was 22900 fluorescence intensity (a.u.).

Turning to “CGCTGTGGTGTGCAGCGGCGGTGCCACGTCCCTATTTAAACGGAGTCACCTAGTGCAG”, the binding signal is 10900 fluorescence intensity (a.u.).

As for “CTATATATGTGACGCTGACGTTCCTCATCTCCCAAGCTGCCGGAGTCACCTAGTGCAG”, the binding signal is 7040 fluorescence intensity (a.u.).

On to “TATGTCAATACTGTATGCATATATTAACATAAAATATCTCCGGAGTCACCTAGTGCAG”, for which the binding signal was 4760 fluorescence intensity (a.u.).

Consider “CTGAACCATCCGACTCACCACCGGTATTTCTCGGCCATCTCGGAGTCACCTAGTGCAG”, for which the binding signal is 3950 fluorescence intensity (a.u.).

Turning to “CTCGCGTCGCCACGCAACTTAATTAATTTAGCCCCTAATTCGGAGTCACCTAGTGCAG”, the binding signal is 3640 fluorescence intensity (a.u.).

Consider “ATTAGTTTTATTAAATCTTACATTGAATATATTTTGATAACGGAGTCACCTAGTGCAG”, for which the binding signal was 3390 fluorescence intensity (a.u.).

Consider “CAAACTTCTAACCTTTTCATCACATCAAAACTTTTCTATACGGAGTCACCTAGTGCAG”, for which the binding signal is 63600 fluorescence intensity (a.u.).

As for “GGCTGACGGCTGGTGAGAAGCCACGTCAGCATTTAATTCCCGGAGTCACCTAGTGCAG”, the binding signal was 13100 fluorescence intensity (a.u.).

For “TTCAGGTGATGAGTCAATGGAGGAGGATGTCATGGAGATTCGGAGTCACCTAGTGCAG”, the binding signal is 4750 fluorescence intensity (a.u.).

Take “CGCGGATCGGCCGCGAGGCGCACGTGGACATCACCACCAACGGAGTCACCTAGTGCAG”: the binding signal is 4220 fluorescence intensity (a.u.).

As for “TGATTGTGACACTAGCACGACGCACTTTCCTCTATATACACGGAGTCACCTAGTGCAG”, the binding signal was 3630 fluorescence intensity (a.u.).

Turning to “AAAGCAACAGCAGCCCAGCACACCACAGCACAGCGCCGCTCGGAGTCACCTAGTGCAG”, the binding signal was 3180 fluorescence intensity (a.u.).

Take “GCCCATGTACGATGACGTGTACCCTATTGTCTTCTACTAGCGGAGTCACCTAGTGCAG”: the binding signal is 21600 fluorescence intensity (a.u.).

With “TTGCAGCATCACCTGGCGAGGCGTAGCTAGGAGATGCAGACGGAGTCACCTAGTGCAG”, the binding signal was 40100 fluorescence intensity (a.u.).

Consider “TCTTACAGCGCGCGTGTTCGTTCGAACGATTCTCTTCTTCCGGAGTCACCTAGTGCAG”, for which the binding signal is 51900 fluorescence intensity (a.u.).

“TAGAATTGTCAAGTCAATGCCACGTGGGACAAAGACCTAGCGGAGTCACCTAGTGCAG”: the binding signal was 17900 fluorescence intensity (a.u.).

For “AATAGTAGGCTATAAGCCGGCTAAATGCTGAGGTGGAGGACGGAGTCACCTAGTGCAG”, the binding signal is 5420 fluorescence intensity (a.u.).

Consider “ACAAAATTTATTTCCAGGTGGCGTCTCCTCATTGGCCAGCCGGAGTCACCTAGTGCAG”, for which the binding signal was 4370 fluorescence intensity (a.u.).

As for “ACATGGGCCGCAATCAGGTCACGTGGCTAGGCCTTGGGCCCGGAGTCACCTAGTGCAG”, the binding signal was 3230 fluorescence intensity (a.u.).

Turning to “ATCTGTTAGGTATTTAATTTATTTTCTTTTGCTATGTCAGCGGAGTCACCTAGTGCAG”, the binding signal was 3880 fluorescence intensity (a.u.).

Turning to “TTATGTTTGAATTTAAGTTTTGAGTTTTGTTGCGTGCGCACGGAGTCACCTAGTGCAG”, the binding signal is 28800 fluorescence intensity (a.u.).

Consider “GCCGGTCGAACCGCCCGAACACCTACGGTCAGACCGCTGCCGGAGTCACCTAGTGCAG”, for which the binding signal was 3360 fluorescence intensity (a.u.).

“TCACATGATGTCTTGGATGTTGTGTAGAAATTCTCTTTCCCGGAGTCACCTAGTGCAG”: the binding signal was 3560 fluorescence intensity (a.u.).

For the sequence “CGGTTTTAGCTGACGTGGCGCCTACGTGGCAAAGTTGACCCGGAGTCACCTAGTGCAG”, the binding signal was 44700 fluorescence intensity (a.u.).

Consider “TTAGTATTTAAAATTTAAAAGCAAAGTCATTCTCCTTCTACGGAGTCACCTAGTGCAG”, for which the binding signal was 8610 fluorescence intensity (a.u.).

For “TGTATAATACATGCCCACGCATTCGCGCGGGCTACCCTCCCGGAGTCACCTAGTGCAG”, the binding signal is 3530 fluorescence intensity (a.u.).

For “ATGGAGCCTGACGTGGCAGCATGTAGCTGGTCCACGTCACCGGAGTCACCTAGTGCAG”, the binding signal was 27400 fluorescence intensity (a.u.).

Regarding “TCCGCCGTCGCCGCTCCGTCCATCGCCCGCCGTCACCGCCCGGAGTCACCTAGTGCAG”, the binding signal was 4040 fluorescence intensity (a.u.).

For the sequence “ACCAAACACCGCAAAATAAACAGTCATCCTCCGCACCGCGCGGAGTCACCTAGTGCAG”, the binding signal was 4480 fluorescence intensity (a.u.).

For the sequence “TTATTAATATATTTAATTTAATGATCCGAGATAACATATCCGGAGTCACCTAGTGCAG”, the binding signal is 35600 fluorescence intensity (a.u.).

Turning to “GGGAAACGAGTCAAGCTGACGTGTGCAAGAATCTCCTACACGGAGTCACCTAGTGCAG”, the binding signal was 13500 fluorescence intensity (a.u.).
